Compounds without any hit were thinned out: in the full panel of roughly 83,000, 20% have a hit.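 Each cell line was grown in a 96-well plate and treated with one concentration of compound for 48 hours. Values below 10 were considered active.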 A number with no mark means an inactive call. Calls of active or inactive are those of the source.

The first assay concerns HOP-62 NSCLC. The experiment in a line: NCI-60 one-dose screen, 48 h (100 = growth as untreated, 0 = no growth, -100 = all killed). The settings on record: 10 µM unless noted.
Take `O=C1C=CC2(NN=C(c3ccccc3)N2c2cccc(Cl)c2)C(Cl)=C1` (centres undefined): the growth was 63.8%.
Turning to `Cc1ccc(N=C2CSc3nnc(-c4csc5c4CCCC5)n3N2)cc1`, the growth was 27.9%.
On the same count and under the same terms, with `Cc1cc(-c2cc(OC(=O)c3ccccc3)ccc2Cl)cc2nnc(Nc3ccc(OCCN4CCCC4)cc3)nc12` the figure was 50.2%.
`Cc1cc(O)cc(-c2c(-c3ccnc(-c4cccnc4)c3)cnn2C)c1`: the growth is 67.2%.

Another assay relates to NCI-H460 lung. Described as above. Particulars: 10 µM unless noted.
With `CCOc1cc2ncc(C#N)c(Nc3ccc(F)c(Cl)c3)c2cc1NC(=O)/C=C/CN(C)C`, the growth was -44% (active).
Still for that read-out and setting: with `CCN(CC)CCNC(=O)c1c(C)[nH]c(/C=C2\C(=O)Nc3ccc(F)cc32)c1C` the figure was 1.9% (active); with `COc1ccc2c(CCC(c3ccccc3)c3ccccc3)c3[n+](cc2c1OC)CCc1cc2c(cc1-3)OCO2`, -3.4% (active).
Still for that read-out and setting: with `C[C@@H](Oc1cc(-n2cnc3ccc(CN4CCN(C)CC4)cc32)sc1C(N)=O)c1ccccc1C(F)(F)F` the figure was 8.47% (active); with `CC(C)=CCc1cc2c(cc1O)C1=C(C(=O)C3=C(NCCS3(=O)=O)C1=O)C(C=C(C)C)O2` (centres undefined), 17.7%; with `CC(N)C(Cc1ccc(Cl)cc1)c1ccc(Cl)cc1` (centres undefined), 66%.
The same measure, in the same setting: with `Clc1nc(Cl)c2ncn(CC#CCn3cnc4c(Cl)nc(Cl)nc43)c2n1` the figure was 12.5%; with `O=C(Cc1ccc(-c2ccc(OCCN3CCOCC3)cc2)cn1)NCc1ccccc1`, 2.01% (active).
`Cc1nc(NC(=O)N2CCC[C@H]2C(N)=O)sc1-c1ccnc(C(C)(C)C(F)(F)F)c1`: the growth is 24%.
On the same count and under the same terms, next, `COc1ccc2c(CCCc3ccc(Cl)cc3Cl)c3[n+](cc2c1OC)CCc1cc2c(cc1-3)OCO2`: 4.66% (active).

These data come from PubChem BioAssay (NCI).
